From PubChem BioAssay
D1 antagonist: Antagonist of Human D 1 Dopamine Receptor: qHTS. 360,000 tested, 3.2% active. activity change, negative = inhibition, % at 10 µM. HEK293 TREx D1 cells, calcium flux, dopamine EC80; stronger effect = lower value. D(1A) dopamine receptor (Homo sapiens), P21728; in the data active means activity change below about -30%
Target sequence (P21728 whole entry, looked up): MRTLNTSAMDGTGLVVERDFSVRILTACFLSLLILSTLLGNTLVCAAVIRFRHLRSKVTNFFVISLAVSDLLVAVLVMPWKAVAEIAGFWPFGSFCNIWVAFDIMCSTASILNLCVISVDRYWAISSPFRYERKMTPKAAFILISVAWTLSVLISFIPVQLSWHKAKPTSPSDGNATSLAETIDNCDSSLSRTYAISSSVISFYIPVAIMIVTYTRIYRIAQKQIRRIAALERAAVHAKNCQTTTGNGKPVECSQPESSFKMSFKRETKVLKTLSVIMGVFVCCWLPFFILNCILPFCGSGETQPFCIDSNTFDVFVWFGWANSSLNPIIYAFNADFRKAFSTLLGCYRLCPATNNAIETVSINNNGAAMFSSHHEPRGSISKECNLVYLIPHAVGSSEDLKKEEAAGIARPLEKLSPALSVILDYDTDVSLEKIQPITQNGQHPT
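Compound effects on dopamine-evoked calcium signalling were measured in tetracycline-induced HEK293 Trex D1 cells. Dopamine at EC80 followed a 180 s compound pre-read, and fluorescence was tracked kinetically for 180 s more.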
TRHR ag: qHTS for Small Molecule Agonists and Allosteric Enhancers of Human TRH Receptor: Primary Screen for Agonists | TRHR cells, calcium flux fluo-8, FDSS agonist mode | activation, % at 2 µM | 360,000 tested, 0.18% active | AID 493084, 2011
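Fluo-8-loaded TRHR cells; 10 s baseline, compound added, kinetic Ca2+ fluorescence read 1/s, agonist mode.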
D1 potentiator: Potentiators of Human D1 Dopamine Receptor: qHTS. D(1A) dopamine receptor (Homo sapiens), P21728. HEK293 TREx D1 cells, calcium flux, dopamine EC20 potentiation. potentiation, % at 10 µM. 360,000 tested, 0.036% active. AID 504651, 2011; in the data active means potentiation above about 30%
TRHR enhancer: qHTS for Small Molecule Agonists and Allosteric Enhancers of Human TRH Receptor: Primary Screen for Enhancers; enhancement, % at 2 µM; 360,000 tested, 0.66% active; TRHR cells, fluo-8 calcium fluorescence, EC20 TRH enhancement; in the data active means enhancement above about 30%
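Enhancer read-out: after compound pinning and an initial kinetic agonist-mode read, an EC20 of TRH (10 nM final) was injected and fluo-8 calcium signal (Ex 480/Em 530) followed at 1 s/cycle for 100 cycles in TRHR-expressing cells.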
D1 agonist: Allosteric Agonists of the Human D1 Dopamine Receptor: qHTS. D(1A) dopamine receptor (Homo sapiens), P21728. HEK293 T-REx D1 cells, calcium flux, agonist mode. 360,000 tested, 1% active. activation, % at 2 µM. AID 504660, 2011
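Inducible HEK293 T-REx D1 cells, force-coupled to calcium signalling, were plated at 4000 cells/well with tetracycline and held overnight at 30 C. After no-wash calcium dye loading, compound-evoked calcium rise over 180 s flagged agonists.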
Large screens that a line does not name were inactive. An excerpt weighted towards active compounds, which were near 4.7% of everything screened. Unless noted, no stated cut-off is given here; in the data, active means activation above about 30%; inactive means the rest.

O=C(O)c1ccc(CSc2nc(-c3ccc(Cl)cc3)cc(C(F)(F)F)n2)cc1	D1 agonist 36.6
O=C(CCn1c(=O)[nH]c2ccsc2c1=O)N1CCN(c2ccc([N+](=O)[O-])cc2)CC1	TRHR enhancer 36
Cc1ccc(S(=O)(=O)N2CCN(C)CC2)cc1[N+](=O)[O-]	none
COc1ccc(OCC(=O)Nc2cccc(-c3nc4ccccc4s3)c2C)cc1	D1 agonist 35.0
CN1CCc2c(sc(NC(=O)c3ccco3)c2C(N)=O)C1	none
O=C(c1ccc(F)cc1)N1CCN(Cc2ccccc2)CC1	none
Nc1nonc1C(=O)NC(c1ccccc1)c1ccccc1	D1 antagonist -36.1
O=C(Cc1ccccc1Cl)Nc1cccc(S(=O)(=O)N2CCCCCC2)c1	none
Nc1nc(=S)c2ncn(C3CCCC3)c2[nH]1	none
S=C(Nc1ccc(Cl)c(Cl)c1)NC1CCCCC1	D1 antagonist -41
COCCNC(=O)C(c1ccc(C)o1)N(Cc1ccc(OC)cc1)C(=O)Cn1nnc2ccccc21 (configuration not stated)	D1 agonist 56.3
Nc1ccc2c(c1)OC1(CCCC1)O2	D1 antagonist -37
Cc1cc(-c2ccc(Cl)cc2Cl)c(C#N)c(=O)[nH]1	D1 agonist 31
COc1ccc(OC)c(NC(=O)CSc2ccnc(=O)[nH]2)c1	none (no result: D1 antagonist)
Cc1cc(C)c(C(=O)Nc2ccc(S(=O)(=O)Nc3onc(C)c3C)cc2)c(C)c1	D1 antagonist -82.3
CCOC(=O)N1CCc2c(sc3nc[nH]c(=O)c23)C1	D1 antagonist -31
COc1ccccc1/C=C/C=C1\Oc2c(ccc(O)c2CN2CCN(CCO)CC2)C1=O	D1 antagonist -31, D1 agonist 114
C/C(=N\NC(=O)c1c(C)nc2ccccn12)c1ccccc1F	none
CN(C(=O)c1ccc2c(c1)N(Cc1cccc(Cl)c1)C(=O)c1ccccc1S2(=O)=O)C1CCCCC1	none
COc1cc(OC)c(NC(=O)Cn2c(=O)nc(-c3ccccc3)c3ccccc32)cc1Cl	none
O=C(CSc1nccn1Cc1ccc(Cl)cc1)Nc1nc2ccccc2s1	none
CC(=O)c1ccc(C(=O)N(Cc2cccnc2)c2nc3c(C)c(C)ccc3s2)cc1	none (no result: D1 antagonist)
COC(=O)c1cn(Cc2ccc(C(F)(F)F)cc2)cc(F)c1=O	D1 antagonist -30.9
CCc1cc2c(NCC3CCCO3)ncnc2s1 (configuration not stated)	none
COc1cccc(OC(=O)c2cc3ccccc3oc2=O)c1	D1 antagonist -30
CCc1ccc2oc(-c3cccc(NC(=O)c4ccc(N5CCC(C)CC5)c([N+](=O)[O-])c4)c3)nc2c1	none
CCN(CC)c1ccc2nc3c4ccccc4c(=O)cc-3oc2c1	D1 agonist 41.8
O=C(CSc1nc2ccccc2n1Cc1cccc(F)c1)N1CCN(c2ccc(F)cc2)CC1	none
CN(C(=O)COC(=O)C1CCN(S(=O)(=O)c2c(Cl)cccc2Cl)CC1)c1ccccc1	D1 antagonist -32
COCCN(CC(=O)Nc1cccc(C)c1C)C(=O)c1cc(-c2ccncc2)nc2ccccc12	none
O=C(COc1ccc(C(=O)c2ccccc2)cc1)NC1CCCCC1	D1 antagonist -31
CCc1ccc(Cn2c(CNS(=O)(=O)c3ccc(F)c(Cl)c3)nc3cccnc32)cc1	none
COc1ccccc1NC(=S)NCC1CCC(CNC(=S)Nc2ccccc2OC)CC1 (configuration not stated)	D1 antagonist -85
Cc1c(Cl)cccc1NC(=S)NCc1ccccc1Cl	none
CCCCn1c(=N)n(CC(O)COc2ccccc2)c2ccccc21 (configuration not stated)	none
COCCn1c(=N)c(C(=O)NC(C)c2ccccc2)cc2c(=O)n3cc(C)ccc3nc21 (configuration not stated)	none
CC(C(=O)Nc1ccc2c(c1)OCO2)c1ccc([N+](=O)[O-])cc1 (configuration not stated)	D1 agonist 112
